A word on the AC50: it is the concentration at which the activity in the assay is half-maximal. As a reminder, the viability is a read-out of living cells in per cent, often relative to untreated cells. As a reminder, the IC50 is the point on the concentration scale where inhibition reaches its midpoint.

A short description of experiment [1]: viability loss in pontine glioma line – cell-based, SU-DIPG-XIII, MIPE5.0, CellTiter-Glo, qHTS, dose response (AID 1347064; cut-off not given, nearly all actives have AC50 up to about 23 µM;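 for AC50: cells exposed to compound for 48 hours before the viability read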). As to conditions: CellTiter-Glo ATP luminescence. (In general: ATP-based viability assays read luminescence as a measure of living cells.)
Experiment [2] is described as follows: viability loss in pontine glioma line – cell-based, SU-DIPG-XXV, MIPE5.0, CellTiter-Glo, qHTS, dose response (AID 1347065).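 Note: cells exposed to compound for 48 hours before ATP readout.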 The note with it: CellTiter-Glo ATP luminescence.
Experiment [3] is described as follows: JHH-DIPG-1 glioma cell viability, MIPE5.0 library, CellTiter-Glo luminescence, qHTS (AID 1347067).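 Note: cells exposed to compound for 48 hours before readout.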 As to conditions: JHH-DIPG-1 glioma viability, CellTiter-Glo ATP luminescence.
The nature of experiment [4]: growth inhibition of DIPG cells – cell-based, MIPE5.0 library, qHTS (AID 1347068; cut-off not given, nearly all actives have IC50 up to about 30 µM;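 for IC50: cells exposed to compound for 48 hours before viability readout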). As to conditions: SU-DIPG-XXV viability.
Experiment [5] can be described thus: P. berghei load reduction in hepatocytes – cell-based, HepG2, luciferase luminescence, HepG2 viability, primary screen (AID 624349; in the data active = parasite load remaining mostly below about 12%, no sharp cut-off; inactive = mostly above about 10%;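 note: 100% = mean of DMSO negative control wells on the same plate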). As to conditions: P. berghei liver stage in HepG2, luciferase luminescence, concentration not given here; parasite load remaining: stronger effect = lower value; viability: measured here: HepG2 viability without parasites.
Experiment [6] is described as follows: growth inhibition of DIPG cells – cell-based, MIPE4.0 library, CellTiter-Glo luminescence, qHTS (AID 1347066; cut-off not given, nearly all actives have AC50 up to about 30 µM;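 note: cells exposed to compound for 48 hours before readout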). As to conditions: SU-DIPG-VI viability, CellTiter-Glo ATP luminescence.
The nature of experiment [7]: viability loss with induced miR-34 in A549 – imaging, A549 dox-inducible miR-34, nuclei and caspase counts, primary screen (AID 1347080;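 active = compounds whose cell count with miR-34 switched on is under 0.7 times the count with it off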). As to conditions: A549 miR-34 inducible, Hoechst nuclei count, 48 h.
Experiment [8] in a line: MELAS cybrid and Rieske KO viability enhancers – cell-based, MELAS cybrids, Rieske KO mouse fibroblasts, CellTiter-Glo, primary screen (AID 1508586;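 active = mean z-score across replicates of 1.96 or higher in either the MELAS or the Rieske mutant cell line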;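 note: z relative to plate mean and SD of compound and empty wells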). The note with it: low glucose.
Setting [9] is: stronger effect = lower value, cell number ratio, induced over uninduced.
Where [10] appears, read: measured here: relative caspase fold change +Dox/-Dox.
Where [11] appears, read: measured here: total cells with miR-34 induction, stronger effect = lower value.
Setting [12] is: measured here: total cells without miR-34 induction.
Setting [13] is: MELAS cybrid survival, CellTiter-Glo 48 h, stronger effect = higher value.
Where [14] appears, read: Rieske KO mouse fibroblast survival, CellTiter-Glo 72 h.

Results filed as inconclusive are left out. Calls of active or inactive are those of the source. Unless noted, no cut-off is given here; in the data, nearly all actives have AC50 up to about 26 µM.

`C=Cc1cc(O)cc2nc(-c3ccc(O)c(F)c3)oc12`: the compound was classed as inactive in experiment [1], in experiment [2], in experiment [3] and in experiment [4].

With `CCS(=O)(=O)Nc1ccc(Oc2ccc(F)cc2F)c(-c2cn(C)c(=O)c3[nH]ccc23)c1`, the values for the half-maximal activity concentration (AC50) in experiment [1], in experiment [2] and in experiment [3] were 0.105 µM (active), 2.95 µM (active) and 4.68 µM (active), respectively.

For `OC(c1ccc(-c2ccc(CN3CCN(Cc4ccncc4)CC3)cc2)c(F)c1)(C(F)(F)F)C(F)(F)F`, the call in experiment [1], in experiment [2], in experiment [3] and in experiment [4] was inactive.

Take `Cc1ccc(-n2c(C)cc(-c3nnc4n3CCCCC4)c2C)cc1`: the AC50 in experiment [1] was 14.8 µM (active); in experiment [2], 20.9 µM (active); in experiment [3] it was 18.6 µM (active).

Take `NC(=O)c1cccc(-c2cc(Nc3ccc(OC(F)(F)F)cc3)ncn2)c1`: in experiment [5], the parasite load remaining was 33% (inactive). The viability in experiment [5] came out at 100%. Besides, the concentration at half-maximal activity (AC50) in experiment [1], in experiment [2] and in experiment [3] was 20.9 µM (active) throughout. Besides, the compound was called inactive in experiment [6]. The IC50 in experiment [4] is 18.6 µM (active). Also, the fold change in experiment [7] (setting [9]) is 0.899 (inactive); in experiment [7] (setting [10]), 1.65. The figures for the cell count in experiment [7] (setting [11]) and in experiment [7] (setting [12]) were 7160 and 7960, respectively. For the same compound, the z-score is -0.11 (inactive) in experiment [8] (setting [13]) and -0.362 in experiment [8] (setting [14]).

Turning to `CCN1C(=O)CNc2ncc(-c3ccc(-c4ncn[nH]4)nc3C)nc21`, the AC50 is 4.17 µM (active) in experiment [1], 1.48 µM (active) in experiment [2] and 5.9 µM (active) in experiment [3]. For the same compound, in experiment [4], the IC50 is 8.33 µM (active).

On to `COCc1c(-c2ccc(NC(=O)Nc3cc(C(F)(F)F)ccc3F)c(F)c2)c2c(N)ncnn2c1CN1CCOCC1`, for which the figures for the AC50 in experiment [1], in experiment [2] and in experiment [3] were 0.295 µM (active), 0.186 µM (active) and 6.61 µM (active), respectively. For the same compound, the IC50 in experiment [4] is 7.42 µM (active).

For the compound `Cc1ccc(S(=O)(=O)Nc2cc(C(F)(F)F)ccc2C(=O)Nc2nc(-c3ccccc3)cs2)cc1`, the AC50 in experiment [1] is 4.17 µM (active); in experiment [2] it was 3.72 µM (active); in experiment [3] it was 3.32 µM (active). Besides, in experiment [4], the IC50 is 4.68 µM (active).

For `C[C@@H](C(=O)Nc1ccc(Cl)cc1)C1CCC(c2ccnc3ccc(F)cc23)CC1` (some centres not stated), the compound was classed as inactive in experiment [1], in experiment [2] and in experiment [3].

With `Cc1c(NC(=O)c2cc(C(N)=O)nc3cc(F)ccc23)c(C(F)(F)F)nn1Cc1ccc(C(C)(C)C)cc1`, the results for the half-maximal activity concentration (AC50) in experiment [1], in experiment [2] and in experiment [3] were 26.3 µM (active), 20.9 µM (active) and 23.5 µM (active), respectively.

In the case of `CONC(=O)Nc1ccc(-c2sc3c(c2CN(C)C)c(=O)n(-c2ccc(OC)nn2)c(=O)n3Cc2c(F)cccc2F)cc1`, the result in experiment [1], in experiment [2] and in experiment [3] was inactive.

On to `Nc1ncnc2c1nc(Cl)n2[C@@H]1O[C@H](CO)[C@@H](O)[C@H]1O`, for which the AC50 in experiment [1] was 16.6 µM (active); in experiment [6] it was 23.5 µM (active). For the same compound, in experiment [4], the call was inactive.

As to `Cc1cc(C)cc(Oc2ccc(CNC(=O)[C@H](C)N)cc2C)c1`, the figures for the half-maximal activity concentration (AC50) in experiment [1] and in experiment [2] were 26.3 µM (active) and 18.6 µM (active), respectively. The compound was classed as inactive in experiment [4].

Regarding `Cc1cc(O[C@@H](CCC(F)(F)F)c2ccc(C(=O)NCCC(=O)O)cc2)cc(C)c1-c1ccc(C(C)(C)C)cc1`, the AC50 in experiment [1] is 11.8 µM (active); in experiment [2], 9.34 µM (active). For the same compound, in experiment [4], the concentration for half-maximal inhibition (IC50) is 8.33 µM (active).

For the compound `C[C@H]1CNCCCN1S(=O)(=O)c1cccc2cncc(F)c12`, the compound was classed as inactive in experiment [1], in experiment [3] and in experiment [4].

As to `NCc1ccc(OCCCc2sc(-c3ccc4c(c3)/C(=N/Nc3nc5ccccc5s3)CCC4)nc2C(=O)O)cc1`, the outcome in experiment [1], in experiment [2] and in experiment [4] was inactive.

Take `Cc1c(Cl)cccc1S(=O)(=O)Nc1nc(CCN2CCOCC2=O)cs1`: the call in experiment [1], in experiment [2] and in experiment [4] was inactive.

For `Cc1c(-c2ccc(-c3ccccc3F)cc2)nc2ccc(F)cc2c1C(=O)O`, the result in experiment [1] and in experiment [3] was inactive.

Turning to `COC(=O)N[C@@H](C)CNc1nccc(-c2cn(C(C)C)nc2-c2cc(Cl)cc(NS(C)(=O)=O)c2F)n1`, the call in experiment [1] and in experiment [4] was inactive. Also, the concentration at half-maximal activity (AC50) in experiment [2] was 1.48 µM (active).

As for `Oc1ccc(C2CCN(c3ccnc4ccccc34)CC2)cc1O`, the values for the AC50 in experiment [1] and in experiment [3] were 16.6 µM (active) and 20.9 µM (active), respectively.

As for `CCOCc1nc2c(N)nc3ccccc3c2n1CC(C)(C)O`, the compound was called inactive in experiment [1], in experiment [2] and in experiment [4].

For the compound `O=C(Nc1ccc(F)c(C(F)(F)F)c1)Nc1nnc(-c2ccncc2)s1`, the compound was called inactive in experiment [1], in experiment [6], in experiment [3] and in experiment [4].

As for `C=CCN(/C=C1\C(=O)O[C@@H](COC)[C@]2(C)C1=C(O)C(=O)C1=C2[C@@H](OC(C)=O)C[C@]2(C)C(=O)CC[C@H]12)CC=C`, the results for the AC50 in experiment [1] and in experiment [2] were 16.6 µM (active) and 9.34 µM (active), respectively. Moreover, in experiment [4], the compound was called inactive.

For `CN(C)Cc1cccc(N=C(c2ccccc2)c2c(O)[nH]c3cc(C(=O)N(C)C)ccc23)c1`, the outcome in experiment [1] and in experiment [6] was inactive. For the same compound, in experiment [4], the IC50 is 18.6 µM (active). The fold change is 0.785 (inactive) in experiment [7] (setting [9]) and 1.01 in experiment [7] (setting [10]). The cell count in experiment [7] (setting [11]) is 3180; in experiment [7] (setting [12]) it was 4050. Besides, the z-score in experiment [8] (setting [13]) is -0.347 (inactive); in experiment [8] (setting [14]), 0.635.

The values are drawn from PubChem BioAssay.
